Source: PubChem BioAssay AID686979 (National Center for Advancing Translational Sciences (NCATS), 2013)
In all, about 420,000 compounds went through this assay and about 50,000 (12%) were called active. Inconclusive results (about 26%) are left out. This excerpt belongs to a sample that is enriched for actives. Unmarked numbers belong to inactive results. Calls come from the whole dose curve; as a rule, active = well fitted inhibition curve with a large enough effect; inconclusive = small, poorly fitted or top-dose-only effect; inactive = flat fitted curve, though single readings scatter.

Assay: qHTS for Inhibitors of human tyrosyl-DNA phosphodiesterase 1 (TDP1): qHTS in cells in presence of CPT; note: nearly all actives have a fitted effect of over 55% in size
Conditions: chicken DT40 Tdp1-/-;hTDP1 cells + 20 nM CPT, ATP luminescence, 48 h; series mostly up to 46.2 µM; activity change, negative = growth inhibition: at the top concentration
Method in brief: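 Cell growth measured by CellTiter-Glo luminescence after a minimum 48 h, 37 C compound exposure with 20 nM CPT in Tdp1-knockout DT40 cells stably expressing hTDP1, seeded 400/well; qHTS titration format.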
% is set by controls: 0 for no effect and ±100 for the full control effect; potency is the fitted concentration of half-maximal effect.

Compound	activity change, negative = growth inhibition [%]	Potency
COc1ccc(C(=O)CSc2nc(C)cc(C)n2)cc1[N+](=O)[O-]	2.44	
CCCCc1ccc(NC(=O)CN2C(=O)NC(Cc3ccccc3)C2=O)cc1 (configuration not stated)	-26.5	
CCN1CCN(Cc2c(O)ccc3c(=O)c(-c4ccc(OC)c(OC)c4)c(C(F)(F)F)oc23)CC1	-18.3	
COc1ccccc1C(=O)NCC(=O)OCC(=O)Nc1nnc(-c2ccccc2)o1	-2.33	
COc1cccc(CNC(=O)CCCC(=O)Nc2cccc([N+](=O)[O-])c2)c1	-19.6	
COc1cc2ccccc2cc1C(=O)Nc1nc(C)c(C(C)=O)s1	3.46	
CCc1ccccc1NC(=O)CSc1nnc(CCNC(=O)OC(C)(C)C)o1	4.67	
CC(=O)Nc1ccc(C(=O)CSc2nc3ccc(C)cc3[nH]2)cc1	-0.86	
O=c1cc(-c2ccccc2)[nH]c2cc(F)ccc12		0.92 µM (active)
COc1cc(/C=N\NC(=O)CNC(=O)c2cccc([N+](=O)[O-])c2)ccc1O	-1.83	
O=C(COC(=O)c1ncc(Cl)c(Cl)c1Cl)NC1CCS(=O)(=O)C1 (configuration not stated)	-5.28	
COc1ccc(CNS(=O)(=O)c2cc(-c3cc(C)no3)ccc2C(C)C)cc1		0.92 µM (active)
Cc1sc2ccccc2c1CNC[C@H]1O[C@@H](n2ccc(=O)[nH]c2=O)[C@H](O)[C@@H]1O	0.888	
Fc1ccc(NC(=S)N2CCc3[nH]c4ccccc4c3C2)cc1	-0.771	
CCOc1ccc(CN(C)C(=O)c2ccc(=O)[nH]c2)cc1	14.4	
COCCN(CC(=O)Nc1ccccc1C)S(=O)(=O)c1ccc(S(=O)(=O)N2CCCC2)cc1	-16.1	
CC1CCCC(C)N1C(=O)COC(=O)COc1ccccc1C#N (configuration not stated)	10	
CCOc1ccc2[nH]c3nc(SCC(=O)NC4CCCC4)nnc3c2c1		5.17 µM (active)
CCOC(=O)Cc1ccc(NC(=O)Nc2c[nH]c(=O)[nH]c2=O)cc1	-22	
CC(C)CC1(C)NC(=O)N(CC(=O)Nc2ccc3c(c2)OCCO3)C1=O (configuration not stated)	7.31	
CCN(CC)S(=O)(=O)c1ccc(N2CC(C(=O)NCc3cccnc3)CC2=O)cc1 (configuration not stated)	-1.05	
O=C1CCc2cc(S(=O)(=O)Nc3ccc(C(F)(F)F)cc3)cc3c2N1CC3	-19	
COc1cccc(NC(=O)COc2cccnc2[N+](=O)[O-])c1	-22.7	

Compound	activity change, negative = growth inhibition [%]	Potency
CN(O)C(=S)c1ccccc1		0.13 µM (active)
CCN(CC(=O)NCC(=O)Nc1cccc(C)c1C)Cc1ccccc1	-19.9	
Cc1cc(C)nc(SC(C)C(=O)N/N=C/c2cccs2)n1 (configuration not stated)	-29.3	
O=C(CN1C(=O)COc2ccc(Cl)cc21)Nc1ccc(N2CCOCC2)cc1	-2.92	
COc1ccc(-c2cc(=O)oc3cc(OC(C)C(=O)NCC4CCC(C(=O)O)CC4)ccc23)cc1 (configuration not stated)	-18.1	
Cc1ccc(C(CC(=O)O)Nc2nc(N3CCCCC3)nc(N3CCCCC3)n2)cc1 (configuration not stated)	-14.2	
COc1ccccc1N1CCN(S(=O)(=O)c2ccc3c(c2)NC(=O)CS3)CC1	-24.9	
CNc1ncnc2ccc(-c3cccc(NS(C)(=O)=O)c3)cc12		11.6 µM (active)
O=C(NC(Cc1ccccc1)C(=O)N1CCCC(C(F)(F)F)C1)c1ccccc1 (configuration not stated)	-9.26	
C[C@H]1Cn2cnc(C(=O)N[C@H](C)c3ccccc3)c2C(=O)N1	-2.86	
CCCCN1C(=O)C(CC(=O)NC(c2ccccc2)c2ccccc2)CC(C(=O)N2CCOCC2)=C1C (configuration not stated)	-7.93	
Cc1ccnc(NC(=O)c2ccco2)n1	-29.5	
CC(=O)Nc1cc(-c2ccccc2F)cn2c(-c3cccc(C(F)(F)F)c3)cnc12	-101	
COc1ccc(NC(=O)CN(C)C(=O)c2ccc(COc3ccccc3)o2)cc1	-8.01	
Cc1ccc(NC(=O)CN(C)C(=O)COC(=O)c2nccnc2N)cc1	-9.42	
COc1ccc(-c2c(C)nn3c(N4CCC(C(=O)N5CCCCC5)CC4)cc(C)nc23)cc1OC	-7.26	
Cc1ccc(Oc2cnn(-c3ccccc3)c(=O)c2Br)cc1	-24	
CC1(C)CC(=O)C=C(N2CCCC2)C1	5.46	
c1ccc(CCn2nnnc2CN2CCN(C3CCCC3)CC2)cc1	-0.628	
Cc1cccc(NC(=O)C2CCN(C(=O)NC3CCCCC3)CC2)c1	2.85	
COc1cc(C(c2c(NC(=O)c3ccco3)sc(C)c2C)N2CCOCC2)cc(OC)c1OC (configuration not stated)		23.1 µM (active)
Nc1cccnc1Sc1ccccc1	17.3	
O=S(=O)(Oc1ccccc1C(=S)N1CCOCC1)c1ccc(Cl)cc1		16.4 µM (active)

Compound	activity change, negative = growth inhibition [%]	Potency
Cc1cccc(NC(=O)Cn2c(C(F)(F)F)nc3ccccc32)c1C	-26.9	
COc1ccccc1CNS(=O)(=O)c1c(C)[nH]c(C)c1C(=O)N1CCCCC1	-24.2	
CCc1cccc(CC)c1NC(=O)COc1ccccc1C(=O)c1cc(C#N)c(=O)n(C2CCCCC2)c1		18.4 µM (active)
CC(=O)c1ccc[n+](C(C)CCC(C)[n+]2cccc(C(C)=O)c2)c1 (configuration not stated)	22.8	
NC(=S)N/N=C/c1coc2cc(Cl)ccc2c1=O	-8.57	
CCOC(=O)C1CCCN(CC(=O)Nc2cc(C)c3c(=O)oc4ccccc4c3n2)C1 (configuration not stated)	0.0764	
Fc1ccc(COc2ccc(-c3nnco3)cc2)cc1	-5.2	
CCOc1cccc(/C=C/c2ccc3ccccc3n2)c1OC(C)=O		18.4 µM (active)
CCC(=O)Nc1ccc(C)cc1-c1nc2ccccc2n(Cc2ccccc2)c1=O	-11.9	
CC(Oc1ccccc1F)C(=O)NN (configuration not stated)	-0.304	
COc1ccc(NC(=O)N2CC3(CCN(C(C)=O)CC3)C2)cc1	8.16	
Cc1ccc(C)c(OCC(=O)N2CCN(C(=O)c3ccco3)CC2)c1	-28.5	
COCC(=O)N1CCc2ccc(NC(=O)c3ccccc3Cl)cc2C1	5.3	
CC(C)C[C@@H]1COc2cc(N3CCC[C@@H]3CO)ccc2S(=O)(=O)N1	-16.9	
COc1ccccc1OCCOc1ccc(/C=N/n2cnnc2)cc1	-3.17	
COc1cccc(-c2ccc(SCC(=O)N3CCN(c4ccccc4)CC3)nn2)c1		16.4 µM (active)
COc1ccc(CCNC(=O)CCNS(=O)(=O)c2cc(Br)cnc2N)cc1OC	-14.4	
O=C(COc1ccc([N+](=O)[O-])cc1Cl)Nc1ccc2[nH]c(=O)[nH]c2c1	-23	
COc1ccc(CNC(=O)COC(=O)CCS(=O)(=O)c2ccc(C)cc2)cc1OC	4.42	
NS(=O)(=O)c1cccc(NC(=O)COC(=O)/C=C/c2ccco2)c1	1.47	
S=c1[nH]nc(-c2cccs2)n1/N=C/c1cccs1	2.49	
COc1ccc(NC(=O)CCC(=O)Nc2nnc(C3CCCCC3)s2)cc1	-3.36	
CS(=O)(=O)N1CCc2cc(C(=O)Nc3ccccc3Br)ccc21	1.75	

Compound	activity change, negative = growth inhibition [%]	Potency
Cc1ccc(NC(=O)Cn2c(=O)n(-c3ccccc3)c(=O)c3c4c(sc32)CCCC4)cc1		14.6 µM (active)
O=C(Nc1nnc(C2CC(=O)N(c3ccc(Cl)cc3)C2)s1)c1ccco1 (configuration not stated)	-24	
COc1cccc(C=CC(=O)C=CC=Cc2ccccc2)c1		20.6 µM (active)
CCOc1cc(C2C(C(=O)c3ccco3)=C(O)C(=O)N2Cc2ccccc2)ccc1O (configuration not stated)	4.89	
CCCCN(C(=O)C(CCSC)N1C(=O)c2ccccc2C1=O)c1c(N)n(CCC)c(=O)[nH]c1=O (configuration not stated)	13.1	
CCN(CC(=O)Nc1ccc(NC(C)=O)cc1)C(=O)C1CC(=O)N(Cc2ccc(C)cc2)C1 (configuration not stated)	-13.7	
Cc1ccc(C(=O)N/C(=C\c2ccco2)C(=O)NC2CCS(=O)(=O)C2)cc1 (configuration not stated)	13.6	
COc1cc(N2C(=O)c3ccccc3C2=O)c(Cl)cc1C(=O)OCC(=O)N1CCOCC1	3.81	
NC(=O)C1(N2CCCC2)CCN(Cc2ccccc2)CC1	-5.42	
COc1ccc(CNC(=O)CN2CCC(n3nnc4cc(F)ccc43)CC2)cc1	6.39	
COc1ccc(C(=O)Nc2ccc(-n3nncc3-c3ccccc3)cc2)cc1OC		3.66 µM (active)
COc1ccc(CCNC(=O)c2ccc(CS(=O)(=O)c3ccc(Br)cc3)o2)cc1OC		20.6 µM (active)
Cc1cccc(C)c1NC(=O)C(Cl)C(=O)c1ccccc1 (configuration not stated)		5.17 µM (active)
Cc1ccc(CNC(=O)CSc2nnc3c(n2)[nH]c2ccc(F)cc23)cc1	9.5	
CCCCN(C(=O)c1ccc(S(=O)(=O)N2CCOCC2)cc1)C1CCS(=O)(=O)C1 (configuration not stated)	1.37	
c1ccc2c(c1)OC1OC2Oc2ccccc21	-22.8	
Cc1ccc(Cl)cc1N1CCN(C(=O)c2cn(C)c3ccc(S(=O)(=O)N(C)C4CCCCC4)cc3c2=O)CC1	-28.2	
COc1ccc(-n2c(C)nc3c(cnn3-c3ccccc3)c2=O)cc1		29.1 µM (active)
C/C=C/C=C/C(=O)OCC(=O)Nc1ccc(Cl)cc1	-3.8	
COCCCN1C(=O)c2ccc(C(=O)OCC(=O)NCc3ccccc3OC)cc2C1=O	1.23	
CCOc1ccc(N(Cc2ccccc2)C(=O)c2nc(S(C)(=O)=O)ncc2Cl)cc1		0.58 µM (active)
CCn1cc(CNC(=O)c2cc([N+](=O)[O-])c(C)c([N+](=O)[O-])c2)cn1	-0.555	
COc1ccc2ncc3c(-c4ccc(C)c(C)c4)nn(CC(=O)NC4CCCC4)c3c2c1		5.17 µM (active)
